Reference: PubChem BioAssay (NCATS)
Results filed as inconclusive are left out. Unmarked numbers belong to inactive results. The source made the active and inactive calls. The call rests on the fitted dose curve; in most records, active means well fitted cell-killing curve with a large enough effect; inconclusive means small, poorly fitted or top-dose-only effect; inactive means flat fitted curve, though single readings scatter.

Experiment: SW1088 Cancer Cell Toxicity qHTS against the NCATS CANVASS Library (AID 1347350); further: nearly all actives have a fitted effect of over 75% in size
Conditions: SW1088 viability, CellTiter-Glo luminescence, 72 h; series mostly up to 38.3 µM; activity change, negative = cytotoxicity: at the top concentration
Text: Natural products and their derivatives continue to be wellsprings of nascent therapeutic potential. However, many laboratories have limited resources for biological evaluation, leaving their previously isolated or synthesized compounds largely or completely untested. To address this issue, the Canvass library of natural products was assembled (https://tripod.nih.gov/canvass), in collaboration with academic and industry researchers, for quantitative high-throughput screening (qHTS) across a diverse set of cell-based and biochemical assays. The pure (>85% purity by liquid chromatography/mass spectrometry [LC/MS]) Canvass library of 346 natural products were submitted by 45 academic laboratories and companies around the world. We collected pure natural products to circumvent deconvolution and structure elucidation due to time and resource limitations. The library was formatted into 1536-well plates and evaluated in 50 qHTS (in an 11-pnt concentration series) bioassays with broad scope of disease-relevant mechanisms. The resulting data set from 50 different assays was then systematically analyzed to identify overall trends and specific natural products with interesting biological activities. Reported herein are the results of each individual qHTS and their corresponding assay protocol. National Center for Advancing Translational Sciences (NCATS), Rockville, MD National Institute of Health (NIH), Bethesda, Maryland
Cancer Cell Toxicity protocol for cell lines COV-362, OV-KATE, OV-SAHO, UWB1.289, UWB1.289-WTBRCA1, HEK-293, HPAF-II, Panc-1005, SW1088, or U-118MG. 1. In a 1536 well, white solid bottom tissue culture plates (Corning 7494), corresponding cells (COV-362, OV-KATE, OV-SAHO, UWB1.289, UWB1.289-WTBRCA1, HEK-293, HPAF-II, Panc-1005, SW1088, or U-118MG) were dispensed in each well at a final concentration of 1000 cells / well (6uL volume) using the Multidrop Combi (Thermo Fisher Scientific) dispenser. 2. The plates were incubated for 4 hours at 37 degrees C/5% CO2/95% Rh. 3. Compounds were pin transferred (~23nL volume) via Wako Pin-tool (Wako Automation, Richmond VA) equipped with a 1536 pin head. The assay plates were treated with compounds in an 11-pnt concentration series with a final concentration range of […] to 85uM. 4. Bortezomib was used as a single dose control (0.5mM column 4, rows 1 - 32) at a final concentration of 1.9uM and as a 16pnt titration (1mM; 1:2 dilution; 16-points; n = 2; column 3, rows 1 - 32) with final concentration range of 0.1nM - 3.8uM. 5. The assay plates were incubated for 72 hours at 37 degrees C/5% CO2/95% Rh. 6. 3uL CellTiter-Glo detection reagent was then added to the plates (columns 2 - 48, rows 1 - 32) and incubated at room temperature for additional 15min. 7. Luminescence signal was acquired via the ViewLux plate reader (PerkinElmer) using a clear filter, 2 second exposure and 2x binning settings.
On the % scale 0 is the no-effect control and ±100 the full control effect; potency means the concentration at half of the fitted maximal effect.

SMILES | outcome | Potency | activity change, negative = cytotoxicity
CCN1C[C@]2(C)CC[C@@H](O)[C@]34C1[C@H](C[C@H]23)C12CCC(CC14)[C@](O)(CO)[C@H]2O (some centres not stated) | inactive | – | –
O=C(c1ccccc1O)c1[nH]c(Cl)c(Cl)c1-n1c(C(=O)c2ccccc2O)cc(Cl)c1Cl | – | 0.749 µM (active) | –
CO[C@@H](/C=C/CC/C=C/C(=O)O)[C@@H](O)[C@H](C)/C=C(\C)[C@@H](O)[C@H](C)C(=O)CCCC1CC(=O)NC(=O)C1 | – | – | 0.491%
CCN1C[C@]2(C)CC[C@H](O)[C@]34C1C(C[C@H]23)[C@@]12CC[C@H](CC14)[C@](O)(COC(=O)c1ccc(OC)c(OC)c1)[C@H]2O (some centres not stated) | – | – | -6.7%
COc1ccc2c(c1)[nH]c1c(C)nccc12 | inactive [at 76 µM] | – | –
CC1=CC2CC[C@@H]3[C@@H](C)C[C@H](C)[C@@H](C1)N23 (some centres not stated) | inactive | – | –
CC=C1CN(C=O)[C@H]2C[C@@H]1[C@@H](C(=O)OC)[C@@]13CCOC21Nc1ccccc13 (some centres not stated) | – | – | -20%
COc1ccc(C23Oc4cc(OC)cc(OC)c4[C@](O)([C@H](c4ccccc4)C2C(=O)NCCCCNC(=O)c2ccccc2)[C@@H]3O)cc1 (some centres not stated) | – | – | -6.86%
CCC(=O)CCCCC[C@@H]1NC(=O)[C@H]2CCCCN2C(=O)[C@H]([C@@H](C)CC)NC(=O)[C@H](Cc2cn(OC)c3ccccc23)NC1=O | – | 2.66 µM (active) | –
CNCCc1ccccc1 | inactive | – | –
CCCC[C@@H]1CC[C@H]2CCCC(CCC)N12 (some centres not stated) | – | – | -0.677%
CC1=CC(=O)C2=C(C)C[C@H](O)[C@@H]3[C@H](OC(=O)[C@@H]3C)[C@@H]12 | – | – | -0.308%
CC[N@@+]1([O-])C[C@]2(C)CC[C@@H](O)[C@@]34C5C[C@H]6CC[C@@]5(C(C[C@H]23)C41)[C@H](O)[C@@]6(O)CO (some centres not stated) | – | – | -5.77%
COC(=O)C1=C2Nc3ccccc3[C@@]23CCN2CC(C(C)=O)C1C[C@H]23 (some centres not stated) | – | – | -10.8%
CN1C(=O)[C@]23CC4C(C)(C)[C@@]5(C[C@@]41CN2CC[C@@]3(C)O)C(=O)Nc1c5ccc2c1OC=CC(C)(C)O2 (some centres not stated) | – | – | -2.08%
CO[C@@H](/C=C/CC/C=C/C(=O)O)[C@@H](O)[C@H](C)[C@@H](O)/C(C)=C/[C@H](C)C(=O)CCCC1CC(=O)NC(=O)C1 | inactive | – | –
CCC[C@H]1CC[C@H]2[C@H](C)CCC[C@H]2N1 | – | – | -16.1%
c1ccc2c3c([nH]c2c1)CNCC3 | – | 26.6 µM (active) | –
COc1ccc2c3c([nH]c2c1)C(C)=NCC3 | – | – | -12.5%
C/C=C1/CN2CC[C@]34C(=Nc5ccccc53)[C@@H]2C[C@@H]1[C@H]4C(=O)OC | inactive [at 76 µM] | – | –
CCCCC[C@@H]1OC(=O)[C@@H](C)N(C)C(=O)[C@H](CCCCC)OC(=O)C(C)N(C)C(=O)[C@H](CCCCC)OC(=O)[C@@H](C)N(C)C(=O)[C@H](CCCCC)OC(=O)C(C)N(C)C1=O (some centres not stated) | – | 6.68 µM (active) | –
CC(=O)N[C@H]1CCN2CCC[C@H]12 | inactive [at 85.4 µM] | – | –
CNCCc1ccc(O)cc1 | – | – | 4.19%
CO[C@H](c1ccccc1)[C@H]1NC(=O)C(C)NC(=O)C(C[C@@H](C)CO)N(C)C(=O)[C@@H](C(O)c2cn(C(C)(C)C3CO3)c3ccccc23)NC(=O)C(C(C)C=C(C)C)NC(=O)C(CC(C)C)N(C)C(=O)C(C(C)C)NC1=O (some centres not stated) | – | – | -15.4% [at 22.9 µM]
CN(C)Cc1c[nH]c2ccccc12 | inactive | – | –
C[C@]12CC(O)C3[C@@H](CCC4C[C@@H](O)CC[C@@]43CO)[C@@]1(O)CCC2C1=CC(=O)OC1 (some centres not stated) | – | – | -9.12%
NCCc1ccccc1 | inactive | – | –
